The supplement of paper PMC9794691

How the values were obtained:
Assay in all cases: area under confluence curve of osimertinib + compound combination regimen (DTP regrowth); compare to osimertinib-only DTP control AUC of the same experiment (AUC (confluence x time, arbitrary))
[1] = test system: H1975
How it was run: (§1)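 The area under the IncuCyte confluence–time curve, calculated in Prism and taken as the median of triplicates where available, is the value reported. It was measured in EGFR-mutant NSCLC lines that received the EGFR inhibitor either alone, followed by a test compound, or together with a fixed-dose test compound until the persister stage (10–21 days) and then drug-free medium. Medium was refreshed every 3–4 days until the inhibitor-only wells were confluent again.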

[2] = test system: HCC2279
How it was run: as §1

[3] = test system: HCC2935
How it was run: as §1

[4] = test system: HCC4006
How it was run: as §1

[5] = test system: HCC827
How it was run: as §1

[6] = test system: II-18
How it was run: as §1

[7] = test system: PC9
How it was run: as §1

SMILES: CCn1nc(C2CCN(C(=O)CCO)CC2)nc1-c1cnc(N)c(-c2nnc(C(C)(C)C)o2)n1 + C=CC(=O)Nc1cc(Nc2nccc(-c3cn(C)c4ccccc34)n2)c(OC)cc1N(C)CCN(C)C [osimertinib]
- area under confluence curve ([1]; test compound dose 1000 nM, dosing schedule: sequential, osimertinib-only DTP control AUC in same experiment: 15943, DMSO control AUC in same experiment: 20657): 6780
- area under confluence curve ([1]; test compound dose 1000 nM, dosing schedule: upfront, osimertinib-only DTP control AUC in same experiment: 27804, DMSO control AUC in same experiment: 20657): 13600
- area under confluence curve ([2]; test compound dose 1000 nM, dosing schedule: sequential, osimertinib-only DTP control AUC in same experiment: 11520, DMSO control AUC in same experiment: 9426): 11600
- area under confluence curve ([2]; test compound dose 1000 nM, dosing schedule: upfront, osimertinib-only DTP control AUC in same experiment: 21942, DMSO control AUC in same experiment: 9426): 16800
- area under confluence curve ([3]; test compound dose 1000 nM, dosing schedule: sequential, osimertinib-only DTP control AUC in same experiment: 6271, DMSO control AUC in same experiment: 13875): 6130
- area under confluence curve ([3]; test compound dose 1000 nM, dosing schedule: upfront, osimertinib-only DTP control AUC in same experiment: 10360, DMSO control AUC in same experiment: 13875): 4470
- area under confluence curve ([4]; test compound dose 1000 nM, dosing schedule: sequential, osimertinib-only DTP control AUC in same experiment: 19238, DMSO control AUC in same experiment: 16638): 16700
- area under confluence curve ([4]; test compound dose 1000 nM, dosing schedule: upfront, osimertinib-only DTP control AUC in same experiment: 21234, DMSO control AUC in same experiment: 16638): 5320
- area under confluence curve ([5]; test compound dose 1000 nM, dosing schedule: sequential, osimertinib-only DTP control AUC in same experiment: 8266, DMSO control AUC in same experiment: 27404): 7050
- area under confluence curve ([5]; test compound dose 1000 nM, dosing schedule: upfront, osimertinib-only DTP control AUC in same experiment: 13929, DMSO control AUC in same experiment: 27404): 11000
- area under confluence curve ([6]; test compound dose 1000 nM, dosing schedule: sequential, osimertinib-only DTP control AUC in same experiment: 21014, DMSO control AUC in same experiment: 18482): 11100
- area under confluence curve ([6]; test compound dose 1000 nM, dosing schedule: upfront, osimertinib-only DTP control AUC in same experiment: 27084, DMSO control AUC in same experiment: 18482): 4500

SMILES: CN(C)C/C=C/C(=O)Nc1ccc(C(=O)Nc2cccc(Nc3ncc(Cl)c(-c4c[nH]c5ccccc45)n3)c2)cc1 + C=CC(=O)Nc1cc(Nc2nccc(-c3cn(C)c4ccccc34)n2)c(OC)cc1N(C)CCN(C)C [osimertinib]
- area under confluence curve ([7]; test compound dose 1000 nM, dosing schedule: sequential, osimertinib-only DTP control AUC in same experiment: 11414, DMSO control AUC in same experiment: 31219): 12600
- area under confluence curve ([7]; test compound dose 1000 nM, dosing schedule: upfront, osimertinib-only DTP control AUC in same experiment: 18848, DMSO control AUC in same experiment: 31219): 21300

SMILES: COc1cc(CCc2cc(NC(=O)c3ccc(N4CC(C)NC(C)C4)cc3)n[nH]2)cc(OC)c1 (centres undefined) + C=CC(=O)Nc1cc(Nc2nccc(-c3cn(C)c4ccccc34)n2)c(OC)cc1N(C)CCN(C)C [osimertinib]
- area under confluence curve ([1]; test compound dose 1000 nM, dosing schedule: sequential, osimertinib-only DTP control AUC in same experiment: 12533, DMSO control AUC in same experiment: 14522): 3690
- area under confluence curve ([1]; test compound dose 1000 nM, dosing schedule: upfront, osimertinib-only DTP control AUC in same experiment: 18969, DMSO control AUC in same experiment: 14522): 17800
- area under confluence curve ([2]; test compound dose 1000 nM, dosing schedule: sequential, osimertinib-only DTP control AUC in same experiment: 20224, DMSO control AUC in same experiment: 29252): 10100
- area under confluence curve ([2]; test compound dose 1000 nM, dosing schedule: upfront, osimertinib-only DTP control AUC in same experiment: 43517, DMSO control AUC in same experiment: 29252): 18500
- area under confluence curve ([3]; test compound dose 1000 nM, dosing schedule: sequential, osimertinib-only DTP control AUC in same experiment: 9121, DMSO control AUC in same experiment: 11459): 9140
- area under confluence curve ([3]; test compound dose 1000 nM, dosing schedule: upfront, osimertinib-only DTP control AUC in same experiment: 12748, DMSO control AUC in same experiment: 11459): 11800
- area under confluence curve ([4]; test compound dose 1000 nM, dosing schedule: sequential, osimertinib-only DTP control AUC in same experiment: 22375, DMSO control AUC in same experiment: 16794): 14900
- area under confluence curve ([4]; test compound dose 1000 nM, dosing schedule: upfront, osimertinib-only DTP control AUC in same experiment: 24440, DMSO control AUC in same experiment: 16794): 8920
- area under confluence curve ([5]; test compound dose 1000 nM, dosing schedule: sequential, osimertinib-only DTP control AUC in same experiment: 5666, DMSO control AUC in same experiment: 43928): 3350
- area under confluence curve ([5]; test compound dose 1000 nM, dosing schedule: upfront, osimertinib-only DTP control AUC in same experiment: 19044, DMSO control AUC in same experiment: 43928): 7760
- area under confluence curve ([6]; test compound dose 1000 nM, dosing schedule: sequential, osimertinib-only DTP control AUC in same experiment: 7374, DMSO control AUC in same experiment: 23373): 2610
- area under confluence curve ([6]; test compound dose 1000 nM, dosing schedule: upfront, osimertinib-only DTP control AUC in same experiment: 15065, DMSO control AUC in same experiment: 23373): 11500
- area under confluence curve ([7]; test compound dose 1000 nM, dosing schedule: sequential, osimertinib-only DTP control AUC in same experiment: 9508, DMSO control AUC in same experiment: 26668): 4800
- area under confluence curve ([7]; test compound dose 1000 nM, dosing schedule: sequential, osimertinib-only DTP control AUC in same experiment: 10968, DMSO control AUC in same experiment: 21594): 7160
- area under confluence curve ([7]; test compound dose 1000 nM, dosing schedule: upfront, osimertinib-only DTP control AUC in same experiment: 11298, DMSO control AUC in same experiment: 26668): 2090
- area under confluence curve ([7]; test compound dose 1000 nM, dosing schedule: upfront, osimertinib-only DTP control AUC in same experiment: 17834, DMSO control AUC in same experiment: 21594): 6660

SMILES: Nc1ccc(/C=C/C(=O)NCc2cc3cc(-c4ccc(C(=O)N5CCC(F)(F)CC5)cc4)cc(-c4ccc(F)cc4)c3o2)cn1 + C=CC(=O)Nc1cc(Nc2nccc(-c3cn(C)c4ccccc34)n2)c(OC)cc1N(C)CCN(C)C [osimertinib]
- area under confluence curve ([7]; test compound dose 100 nM, dosing schedule: sequential, osimertinib-only DTP control AUC in same experiment: 14258, DMSO control AUC in same experiment: 21913): 6800
- area under confluence curve ([7]; test compound dose 100 nM, dosing schedule: upfront, osimertinib-only DTP control AUC in same experiment: 21499, DMSO control AUC in same experiment: 21913): 12200

SMILES: C[C@@]1(C(=O)Nc2ccc(F)nc2)CCCN1c1nc(Nc2cc(C3CC3)n[nH]2)c2cccn2n1 + C=CC(=O)Nc1cc(Nc2nccc(-c3cn(C)c4ccccc34)n2)c(OC)cc1N(C)CCN(C)C [osimertinib]
- area under confluence curve ([1]; test compound dose 100 nM, dosing schedule: sequential, osimertinib-only DTP control AUC in same experiment: 22617, DMSO control AUC in same experiment: 16540): 13500
- area under confluence curve ([1]; test compound dose 100 nM, dosing schedule: upfront, osimertinib-only DTP control AUC in same experiment: 28291, DMSO control AUC in same experiment: 16540): 12500
- area under confluence curve ([2]; test compound dose 100 nM, dosing schedule: sequential, osimertinib-only DTP control AUC in same experiment: 26096, DMSO control AUC in same experiment: 14404): 24200
- area under confluence curve ([2]; test compound dose 100 nM, dosing schedule: upfront, osimertinib-only DTP control AUC in same experiment: 33120, DMSO control AUC in same experiment: 14404): 34700
- area under confluence curve ([3]; test compound dose 100 nM, dosing schedule: sequential, osimertinib-only DTP control AUC in same experiment: 22314, DMSO control AUC in same experiment: 19215): 22300
- area under confluence curve ([3]; test compound dose 100 nM, dosing schedule: upfront, osimertinib-only DTP control AUC in same experiment: 29846, DMSO control AUC in same experiment: 19215): 22200
- area under confluence curve ([4]; test compound dose 100 nM, dosing schedule: sequential, osimertinib-only DTP control AUC in same experiment: 12791, DMSO control AUC in same experiment: 18415): 11000
- area under confluence curve ([4]; test compound dose 100 nM, dosing schedule: upfront, osimertinib-only DTP control AUC in same experiment: 17269, DMSO control AUC in same experiment: 18415): 9040
- area under confluence curve ([5]; test compound dose 100 nM, dosing schedule: sequential, osimertinib-only DTP control AUC in same experiment: 15330, DMSO control AUC in same experiment: 21320): 12600
- area under confluence curve ([5]; test compound dose 100 nM, dosing schedule: upfront, osimertinib-only DTP control AUC in same experiment: 20798, DMSO control AUC in same experiment: 21320): 23300
- area under confluence curve ([6]; test compound dose 100 nM, dosing schedule: sequential, osimertinib-only DTP control AUC in same experiment: 8624, DMSO control AUC in same experiment: 11834): 533
- area under confluence curve ([6]; test compound dose 100 nM, dosing schedule: upfront, osimertinib-only DTP control AUC in same experiment: 10856, DMSO control AUC in same experiment: 11834): 1400
